Data: the supplement of paper PMC10127200
Counter-ions that a name gives are not always drawn.

Tested on: 786-O
Assay: Euclidean distance of Cell Painting phenotypic profile (signed KS, 77 features) to DMSO centroid (dimensionless distance); 5 or 10 uM (library dependent); higher = stronger phenotypic change vs DMSO (phenoactivity)
Conditions: 48 h
Summary of the method: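 At 10 or 5 uM, as set by the library, and 0.1% DMSO final, compounds were applied for 48 h to five cancer lines and one healthy fibroblast line. Stained cells were imaged confocally at 20X in 9 fields per well, and Harmony extracted 77 features scored as signed Kolmogorov-Smirnov statistics against vehicle wells on the same plate. Profiles underwent plate-position correction, correlation weighting and replicate averaging at the top dose. Phenoactivity is the Euclidean distance from each such profile to the median vehicle profile.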

SMILES	Euclidean distance
CN(C)CCOc1ccc(/C(=C(/CCCl)c2ccccc2)c2ccccc2)cc1 [Toremifene Citrate]	1.72
CS(=O)(=O)CCC#N [Dapansutrile (OLT1177)]	0.937
Nc1ccn([C@@H]2O[C@H](CO)[C@@H](O)C2(F)F)c(=O)n1 [Gemcitabine]	2.58
CCN1CCN(Cc2ccc(-c3cc4c(N[C@H](C)c5ccccc5)ncnc4[nH]3)cc2)CC1	2.34
Cc1ccc(C(=O)Nc2ccc(CN3CCN(C)CC3)c(C(F)(F)F)c2)cc1C#Cc1cnc2cccnn12	4.62
Cc1cc(CC(C)CC(C)(C)C)n(O)c(=O)c1 (stereo not given) [Piroctone Olamine]	2.93
CNC(=O)c1cc(Oc2ccc3nc(N[C@@H]4CCCC[C@H]4O)sc3c2)ccn1	0.859
COc1ccccc1S(=O)(=O)Nc1ccc2c(c1)CN(C)C(=O)N2	1.98
O=c1[nH]c(=O)n([C@H]2C[C@H](O)[C@@H](CO)O2)cc1I [Idoxuridine]	2.71
C[C@]12CCC(=O)C=C1CC[C@@H]1[C@@H]2[C@@H](O)C[C@@]2(C)[C@H]1CC[C@]2(O)C(=O)CO [Hydrocortisone]	0.925
CCOC(=O)[C@H](CCc1ccccc1)N[C@@H](C)C(=O)N1CCC[C@H]1C(=O)O [Enalapril Maleate]	1.04
O=S1(=O)CCN(CN2CCS(=O)(=O)NC2)CN1 [Taurolidine]	1.32
CC(=O)O[C@H]1Cc2ccccc2N(C(N)=O)c2ccccc21 [Eslicarbazepine Acetate]	0.621
C[C@]12CC[C@@H]3c4ccc(OC(=O)c5ccccc5)cc4CC[C@H]3[C@@H]1CC[C@@H]2O [Estradiol Benzoate]	0.619
Nc1nc(N)c(N=O)c(OCC2CCCCC2)n1	1.11
CN1CCN(c2ccc3nc(-c4c(N)c5c(F)cccc5[nH]c4=O)[nH]c3c2)CC1 [Dovitinib (TKI-258) Dilactic Acid]	2.81
Cc1cccc(Oc2cnc(=O)[nH]c2)c1	1.47
CC(C)(C)CC(C)(C)c1ccc(OCCOCC[N+](C)(C)Cc2ccccc2)cc1 [Benzethonium Chloride]	3.02
O=C(NC1CCNCC1)c1n[nH]cc1NC(=O)c1c(Cl)cccc1Cl	3.37
CCCNCC(O)COc1ccccc1C(=O)CCc1ccccc1 (stereo not given) [Propafenone HCl]	1.59

SMILES	Euclidean distance
CCCC(=O)Nc1ccc(OCC(O)CNC(C)C)c(C(C)=O)c1 (stereo not given) [Acebutolol HCl]	0.96
COC(=O)C1=CO[C@@H](O[C@@H]2O[C@H](CO)[C@@H](O)[C@H](O)[C@H]2O)[C@@H]2[C@@H](C)[C@@H](O)C[C@H]12 [Loganin]	0.879
NCCS [Cysteamine HCl]	0.86
Cc1nc(Nc2ncc(C(=O)Nc3c(C)cccc3Cl)s2)cc(N2CCN(CCO)CC2)n1 [Dasatinib Monohydrate]	3.41
N[C@@H]1CCCCN(c2c(F)cc3c(=O)c(C(=O)O)cn(C4CC4)c3c2Cl)C1 [Besifloxacin HCl]	0.849
N=C(N)NC(=O)c1nc(Cl)c(N)nc1N [Amiloride HCl dihydrate]	1.53
C[C@@H](Oc1ccc2[nH]nc(/C=C/c3cnn(CCO)c3)c2c1)c1c(Cl)cncc1Cl	3.17
Nc1ccc(S(=O)(=O)Nc2ccnn2-c2ccccc2)cc1 [Sulfaphenazole]	0.816
CC(C)CC(=O)Nc1n[nH]c2c1CN(C(=O)C1CCN(C)CC1)C2(C)C	3.52
O=C1NC(=O)C(=Cc2ccc(-c3ccc(F)cc3)o2)S1 (stereo in doubt)	1.04
Cn1c(=O)cc(N2CCC[C@@H](N)C2)n(Cc2cc(F)ccc2C#N)c1=O [Trelagliptin succinate]	0.808
CC[C@H]1OC(=O)C[C@@H](O)[C@H](C)[C@@H](O[C@@H]2O[C@H](C)[C@@H](O[C@H]3C[C@@](C)(O)[C@@H](O)[C@H](C)O3)[C@H](N(C)C)[C@H]2O)[C@@H](CC=O)C[C@@H](C)C(=O)/C=C/C(C)=C/[C@@H]1CO[C@@H]1O[C@H](C)[C@@H](O)[C@@H](OC)[C@H]1OC [Tylosin]	0.535
CN1C(N)=N[C@](C)(c2cc(NC(=O)c3ccc(F)cn3)ccc2F)CS1(=O)=O [Verubecestat (MK-8931)]	0.523
CC(=O)OCC(=O)[C@@]1(O)CC[C@H]2[C@@H]3CCC4=CC(=O)CC[C@]4(C)[C@H]3[C@@H](O)C[C@@]21C [Hydrocortisone acetate]	1.17
CC(C)(CO)[C@@H](O)C(=O)NCCC(=O)O [D-Pantothenic acid]	1.36
CC(C)Cn1cnc2c(N)nc3ccccc3c21 [Imiquimod]	0.967
CCOc1ccc2nc(S(N)(=O)=O)sc2c1 [Ethoxzolamide]	0.892
CCOC(=O)Nc1cc(-c2ccc(C)c(NS(C)(=O)=O)c2)nn2c(C)nnc12 [Bromosporine]	3.34
CCN1CCN(C(=O)N[C@@H](C(=O)N[C@@H]2C(=O)N3[C@@H]2SC(C)(C)[C@@H]3C(=O)O)c2ccccc2)C(=O)C1=O [Piperacillin Sodium]	1.11
CCCCCCCCCCC[C@@H](C[C@@H]1OC(=O)[C@H]1CCCCCC)OC(=O)[C@H](CC(C)C)NC=O [Orlistat]	1.47
